Test results taken from PubChem BioAssay AID1851 (National Center for Advancing Translational Sciences (NCATS), 2009).
The campaign covered roughly 16,000 compounds. About 5,100 (32%) were called active. Inconclusive results (about 25%) are left out. Calls follow the shape of the dose curve; as a rule, active = well fitted curve in the direction sought with a large enough effect; inconclusive = small, poorly fitted or top-dose-only effect, or effect the other way; inactive = no such curve, though single readings can be large or run the other way. The list shows a part of the results. More than one record can exist for a structure, and the calls need not agree.

target: Cytochrome P450 3A4 (Homo sapiens) (UniProt P08684); assay: Cytochrome panel assay with activity outcomes; settings: recombinant CYP, pro-luciferin dealkylation, luminescence, p450-cyp3a4; series mostly up to 57.1 µM; activity, negative = inhibition: at the top concentration
Sequence (P08684 whole entry, looked up): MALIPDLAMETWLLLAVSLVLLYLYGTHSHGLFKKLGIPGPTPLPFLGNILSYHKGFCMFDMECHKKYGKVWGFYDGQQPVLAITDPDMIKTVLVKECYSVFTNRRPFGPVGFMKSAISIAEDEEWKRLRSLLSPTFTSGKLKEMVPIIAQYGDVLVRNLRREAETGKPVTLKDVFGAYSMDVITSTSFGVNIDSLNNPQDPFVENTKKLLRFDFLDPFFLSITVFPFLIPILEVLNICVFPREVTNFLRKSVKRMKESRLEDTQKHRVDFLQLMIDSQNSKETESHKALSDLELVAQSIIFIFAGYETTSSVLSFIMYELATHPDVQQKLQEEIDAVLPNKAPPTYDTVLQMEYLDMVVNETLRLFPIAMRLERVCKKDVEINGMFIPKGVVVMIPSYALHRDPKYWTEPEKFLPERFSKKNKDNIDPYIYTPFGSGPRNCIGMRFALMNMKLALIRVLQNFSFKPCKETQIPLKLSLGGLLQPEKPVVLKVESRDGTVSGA
% is scaled to controls: 0 for no effect and ±100 for the full control effect.

| SMILES | activity, negative = inhibition | AC50 |
| --- | --- | --- |
| CCC(=O)O[C@H](CC(=O)O)C[N+](C)(C)C | -19.2% (inactive) | – |
| Oc1ccc(/C=N/NC(=S)NCc2ccco2)cc1 | -2.66% [at 2.29 µM] (inactive) | – |
| CO[C@H]1COC(=O)C/C=C\[C@@H](C)[C@H](OC)COC(=O)[C@H]2CCCN2C(=O)C/C=C\[C@@H]1C | -29.5% [at 11.4 µM] (inactive) | – |
| CC(C)c1cccc2nc3c(c([Si](C)(C)C)c12)Cn1c-3cccc1=O | – | 10 µM (active) |
| COc1ccc2[nH]cc(CCNc3ncncc3-c3ccc(C(=O)N(C)C)cc3)c2c1 | – | 1 µM (active) |
| C#CCCCO/N=C1/C[C@@H](O)[C@@H](O)[C@@H]2[C@@H]3C(=O)N(CC)C(=O)[C@H]3CC[C@H]12 | -27.7% [at 11.4 µM] (inactive) | – |
| Nc1ncnc2c1nc(-c1ccccc1)n2[C@H]1O[C@@H](CO)[C@@H](O)[C@H]1O | -3.38% [at 11.4 µM] (inactive) | – |
| CCCCN1C(=O)CCC(C(=O)O)C1c1ccccc1 (stereo not given) | 7.8% (inactive) | – |
| CCOC(=O)CCN1C(=O)[C@H]2[C@H]3[C@H](O)[C@H](O)C/C(=N/O[C@@H]4O[C@@H](COC(C)=O)[C@@H](OC(C)=O)[C@@H](OC(C)=O)[C@H]4OC(C)=O)[C@@H]3CC[C@@H]2C1=O | -20.3% [at 11.4 µM] (inactive) | – |
| CC(=O)OC[C@@H]1O[C@@H](O/N=C2/C[C@@H](O)[C@@H](O)[C@@H]3[C@@H]4C(=O)N(C(C)(C)C)C(=O)[C@H]4CC[C@H]23)[C@H](OC(C)=O)[C@H](OC(C)=O)[C@@H]1OC(C)=O | -17.4% [at 11.4 µM] (inactive) | – |
| CN(C)C(=O)c1ccc(-c2cncnc2NCc2cccs2)cc1 | – | 3.16 µM (active) |
| Cc1noc(C)c1C(=O)N1CCC[C@@]2(CCN(C(=O)NC(C)C)C2)C1 | -17.5% (inactive) | – |
| O=[N+]([O-])c1ccc(Cl)c(/C=N/N2CCN(Cc3ccccc3Cl)CC2)c1 | -13.7% (inactive) | – |
| Cc1ccc(S(=O)(=O)N2CCC(C(=O)O)(c3ccccc3)CC2)cc1 | 12.2% [at 11.4 µM] (inactive) | – |
| Cc1ccc(S(=O)(=O)n2c3ccccc3c3nnc(C(=O)c4ccccc4)nc32)cc1 | – | 3.98 µM (active) |
| COc1ccccc1N1CCN(CCN(C(=O)C2CCCCC2)c2ccccn2)CC1 | – | 3.98 µM (active) |
| Cc1cccc(CNc2ncnc3ccc(-c4c(C)noc4C)cc23)c1 | – | 0.794 µM (active) |
| O=c1c([N+](=O)[O-])cc(C(F)(F)F)cn1Cc1c(Cl)cccc1Cl | – | 14.1 µM (active) |
| CS[C@]12C(=O)C[C@]3(C)[C@@H](CC[C@@]3(O)C(=O)CO)[C@@H]1CCC1=CC(=O)CC[C@]12C | -14.7% [at 11.4 µM] (inactive) | – |
| Cc1ccc(S(=O)(=O)N[C@H]2COC(=O)C/C=C\[C@@H](C)COC(=O)C/C=C\[C@@H]2C)cc1 | -13.2% [at 11.4 µM] (inactive) | 3.16 µM (active) |
| COc1cccc(-c2nc(Nc3ccncc3)c3ccccc3n2)c1 | – | 2.51 µM (active) |
| Cn1cccc1C(=O)N1CCC[C@@]2(CCN(c3ccccc3)C2)C1 | – | 10 µM (active) |
| CC1CCCC(C)N1CC(O)COCC1COc2ccccc2O1 (stereo not given) | 7.88% (inactive) | – |

| SMILES | activity, negative = inhibition | AC50 |
| --- | --- | --- |
| CC1CN(C(=O)c2cc3c(s2)CCC3)CC(C)O1 (stereo not given) | 12.9% (inactive) | – |
| COc1ncc2nc(CCc3ccccc3)c(=O)n(CCc3ccccc3)c2n1 | – | 3.16 µM (active) |
| O=S(=O)(c1ccccc1)c1cnn2c(C(F)(F)F)cc(-c3ccccc3)nc12 | 14.2% (inactive) | – |
| NC(N)=N/N=C(\c1ccc(Cl)cc1)C1CC1 | -13.1% [at 11.4 µM] (inactive) | – |
| Cc1cc2c(cc1C)NC(c1nc3ccccc3[nH]1)C1=C(CC(C)(C)CC1=O)N2 (stereo not given) | – | 12.6 µM (active) |
| CCCc1cc(C(=O)Cc2nc3ccccc3s2)c(O)cc1O | – | 12.6 µM (active) |
| C#CCCCO/N=C1/[C@H]2O[C@@H]2[C@@H](O)[C@H]2[C@H]1CCn1c(=O)n(C)c(=O)n12 | -24.7% [at 11.4 µM] (inactive) | – |
| Cc1ccccc1OCC(=O)OC1CCN(C)CC1 | 17.6% (inactive) | – |
| CO[C@@H]1COC(=O)[C@H](CCSC)NC(=O)C/C=C\[C@@H](C)COC(=O)[C@@H]2CCCN2C(=O)C/C=C\[C@H]1C | -23.1% [at 11.4 µM] (inactive) | – |
| NC(=O)c1ccc[n+](CC(=O)OCCC23CC4CC(CC(C4)C2)C3)c1 | -1.21% [at 2.29 µM] (inactive) | – |
| NS(=O)(=O)c1ccc(NCc2ccccc2OCc2ccccc2F)cc1 | – | 15.8 µM (active) |
| Cc1ccccc1C(=O)NNC(=O)c1ccc(F)cc1 | -5.86% (inactive) | – |
| Cc1nn(-c2ccc(Cl)cc2)c2sc(C(=O)c3c(N)n(C)c(=O)n(C)c3=O)cc12 | 7.37% [at 2.29 µM] (inactive) | – |
| CCOC(=O)N/N=C1/C[C@@H](O)[C@@H](O)[C@@H]2[C@@H]3C(=O)N(C(C)(C)C)C(=O)[C@H]3CC[C@H]12 | -10.6% [at 11.4 µM] (inactive) | – |
| CN(C)c1ccc(-c2ccc3ncnc(N4CCNCC4)c3c2)cc1 | – | 20 µM (active) |
| CCOC(=O)C1=C(C)NC(C)=C(C(=O)OCC)C1c1sccc1C | – | 11.2 µM (active) |
| N#CCCn1cc(/C=N/O)c(-c2ccc(Cl)cc2)n1 | – | 12.6 µM (active) |
| Cn1c(=O)n2n(c1=O)[C@H]1[C@H](O)[C@H]3O[C@@H]3/C(=N/OCc3ccccc3)[C@@H]1CC2 | -26.2% [at 11.4 µM] (inactive) | – |
| COc1cccc(Cn2c(=O)cnc3cnc(Nc4cccc(OC)c4)nc32)c1 | – | 2 µM (active) |
| CCOC(=O)c1cnc(SCCc2ccccc2)nc1N | -14.7% (inactive) | – |
| Cn1c(=O)c2c(nc(N/N=C\c3ccccc3C(=O)O)n2C)n(C)c1=O | 5.51% [at 11.4 µM] (inactive) | – |
| CCNC(=O)c1ccc(-n2nc(C(F)(F)F)c3c2CCCC3)cc1 | -17% (inactive) | – |
| CN1C[C@H](c2ccccc2)C(O)([C@]2(c3ccccc3)CN(C)C[C@@H](c3ccccc3)C2=O)[C@H](c2ccccc2)C1 (stereo not given in full) | -0.704% [at 11.4 µM] (inactive) | – |

| SMILES | activity, negative = inhibition | AC50 |
| --- | --- | --- |
| Cc1ccccc1-c1ccc2ncnc(-n3ccnc3)c2c1 | – | 0.501 µM (active) |
| C[C@@H]1O[C@@H](O)[C@@H](O)[C@H](O)[C@H]1O | -3.34% [at 11.4 µM] (inactive) | – |
| COc1ccc(C(=O)N2CC3(CC(c4cccc([N+](=O)[O-])c4)=NO3)C[C@H]2C(=O)NCC(N)=O)cc1 (stereo not given in full) | 15.2% [at 2.29 µM] (inactive) | – |
| Cc1ccc(OCCCN2C(=O)C(=O)c3cccc(C)c32)cc1 | – | 15.8 µM (active) |
| CCSc1nnc(NC(=O)Cc2ccc(OC)c(OC)c2)s1 | -2.65% [at 2.29 µM] (inactive) | – |
| Cc1ccc(S(=O)(=O)N[C@H]2COC(=O)[C@@H](Cc3ccccc3)NC(=O)[C@@H](C)COC(=O)C/C=C\[C@@H]2C)cc1 | -7.89% [at 11.4 µM] (inactive) | 3.98 µM (active) |
| Cc1cnc(CNc2ncnc3ccc(-c4ccc(N(C)C)cc4)cc23)cn1 | – | 10 µM (active) |
| COc1ccc(C(C(=O)NC2CCCCC2)N2CCC3(CC2)OCCO3)cc1 (stereo not given) | – | 4.47 µM (active) |
| Cc1noc(NC(=O)Nc2ccccc2F)c1C#N | -12.9% [at 11.4 µM] (inactive) | – |
| CSc1nc(-c2ccc(C)cc2)[nH]c1S(=O)(=O)c1ccccc1 | – | 28.2 µM (active) |
| CC(C)(CO[C@H]1C[C@H]2CC[C@@]1(C)C2(C)C)[N+](=O)[O-] | -5.92% [at 11.4 µM] (inactive) | – |
| CC(O)(P(=O)(O)O)P(=O)(O)O | -6.71% [at 25.6 µM] (inactive) | – |
| CO[C@H]1COC(=O)C/C=C\[C@H](C)COC(=O)[C@@H](C)NC(=O)C/C=C\[C@@H]1C | -29.4% [at 11.4 µM] (inactive) | – |
| CCOc1c(Cl)cc(C(=O)Nc2ccccc2-c2ccccc2)cc1Cl | – | 14.1 µM (active) |
| O=C(N/N=C/C=C/c1ccc([N+](=O)[O-])cc1)c1cccs1 | -1.51% (inactive) | – |
| COc1ccc(/C=N/NC(=O)c2ccn[nH]2)cc1COc1ccc(F)cc1 | -10.3% [at 2.29 µM] (inactive) | – |
| Cc1ccc(S(=O)(=O)N[C@H]2COC(=O)CC=C[C@@H](C)[C@H]3C=C[C@H](O)[C@@H](COC(=O)CC=C[C@H]2C)O3)cc1 | -9.33% [at 11.4 µM] (inactive) | 3.16 µM (active) |
| CN(C)CCNS(=O)(=O)N(C)C | -13.5% [at 11.4 µM] (inactive) | – |
| CCOc1cc(NC(=O)c2ccccc2[N+](=O)[O-])c(OCC)cc1NC(=O)CC(C)C | 3.38% [at 2.29 µM] (inactive) | – |
| Cc1cccc(NC(=O)CCS(=O)(=O)c2cccc3nsnc23)c1C | -25.6% [at 2.29 µM] (inactive) | – |
| CCOC(=O)Cn1c(-c2ccccc2)nc2ccccc2c1=O | 19.7% (inactive) | – |
